SIRT5 inh – inhibitors of human sirtuin-5 desuccinylase. Purified SirT5, succinyl-peptide AMC, trypsin-coupled fluorescence. AID 652115. hit rate 1.1% among 330,000. Q9NXA8. inhibition, % at 15 µM; in the data active = inhibition above about 15%
FGF22 binding – FGF22 (human) thermal shift binding | recombinant FGF22 thermal shift, SYPRO orange fluorescence; percent of sucrose octasulfate shift, DMSO zero | hit rate 1.5% among 340,000 | Q9HCT0 | activity (Tm shift, normalised), % at 9.99 µM;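 active = mean Tm shift, scaled 0 neutral to 100 positive control, at about 1.3% or above, every replicate too, limit read from the data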
Target sequence (Q9HCT0 whole entry, looked up): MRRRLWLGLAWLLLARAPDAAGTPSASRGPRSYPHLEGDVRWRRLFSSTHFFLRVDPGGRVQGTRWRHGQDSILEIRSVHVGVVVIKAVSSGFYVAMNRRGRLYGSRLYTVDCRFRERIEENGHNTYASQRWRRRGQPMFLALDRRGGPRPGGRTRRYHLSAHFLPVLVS
ERAP1 HTS inh – blocks human ERAP1 aminopeptidase activity; Q9NZ08; recombinant ERAP1, Leu-AMC fluorescence, 60 min; inhibition, % at 10.7 µM; hit rate 0.15% among 340,000;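 active = mean replicate inhibition of at least 30%, or all replicates individually reaching that 30% level; inactive = mean below 30% and not every replicate reaching it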
Casp6 inh – caspase-6 (human) enzyme inhibition; P55212; hit rate 0.53% among 350,000; purified caspase-6, Z-VEID-R110 cleavage fluorescence; inhibition, % at 12.5 µM;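 active = mean inhibition across replicates at least about 35%, with every replicate also reaching that limit, limit read from the data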
Target sequence (P55212 24-179 limits assumed): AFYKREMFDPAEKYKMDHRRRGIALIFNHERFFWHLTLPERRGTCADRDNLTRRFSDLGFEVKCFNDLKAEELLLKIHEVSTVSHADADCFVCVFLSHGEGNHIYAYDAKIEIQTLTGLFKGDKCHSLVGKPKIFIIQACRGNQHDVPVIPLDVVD
Target sequence (P55212 194-293 limits assumed): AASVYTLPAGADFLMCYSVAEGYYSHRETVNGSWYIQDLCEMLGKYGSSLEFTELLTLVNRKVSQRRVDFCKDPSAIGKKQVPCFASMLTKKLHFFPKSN
A number is an active result. An excerpt weighted towards active compounds, which were near 3.1% of everything screened.

CSc1nc(N)nc2c1ncn2CC(=O)NCc1ccc2c(c1)OCO2 was read as SIRT5 inh 21, FGF22 binding inactive, ERAP1 HTS inh inactive and Casp6 inh inactive.
CC(C)NC(=O)N(C)C[C@H]1OCCCC[C@@H](C)Oc2ccc(N(C)C)cc2C(=O)N([C@@H](C)CO)C[C@@H]1C was read as SIRT5 inh inactive, FGF22 binding inactive, ERAP1 HTS inh inactive and Casp6 inh inactive.
CCCC(=O)NC(c1ccc(OC)c(OC)c1)c1cc(Cl)c2cccnc2c1O (stereo not given) was read as SIRT5 inh inactive, FGF22 binding 43, ERAP1 HTS inh inactive and Casp6 inh inactive.
For COc1ccc(NC(=O)N(C)C[C@@H]2OCc3ccccc3-c3c(n(C)c4ccccc34)C(=O)N([C@@H](C)CO)C[C@@H]2C)cc1 the results were SIRT5 inh 21, FGF22 binding inactive, ERAP1 HTS inh inactive and Casp6 inh inactive.
`CC(=O)N(C)C[C@@H]1Oc2ncc(C3=CCCC3)cc2C(=O)N([C@@H](C)CO)C[C@H]1C` gave SIRT5 inh inactive, FGF22 binding inactive, ERAP1 HTS inh inactive and Casp6 inh inactive.
O=C(Nc1ccc(F)cc1)N1CCCCN2[C@@H](CO)[C@H](c3ccc(-c4ccccc4F)cc3)[C@@H]2C1 was read as SIRT5 inh inactive, FGF22 binding inactive, ERAP1 HTS inh inactive and Casp6 inh inactive.
Screening C[C@H]1CN([C@@H](C)CO)C(=O)c2cccc(NC(=O)c3cnccn3)c2O[C@@H]1CN(C)C(=O)Nc1ccccc1 returned SIRT5 inh inactive, FGF22 binding inactive, ERAP1 HTS inh inactive and Casp6 inh inactive.
Screening CO[C@H]1CN(C)C(=O)c2cc(NC(C)=O)ccc2OC[C@@H](C)N(Cc2ccccc2C(=O)O)C[C@@H]1C returned SIRT5 inh inactive, FGF22 binding inactive, ERAP1 HTS inh inactive and Casp6 inh inactive.
Screening COc1ccc(S(=O)(=O)N(C)C[C@H]2OCCCC[C@H](C)Oc3ccc(NS(=O)(=O)c4ccc(F)cc4)cc3C(=O)N([C@H](C)CO)C[C@H]2C)cc1 returned SIRT5 inh 22.5, FGF22 binding inactive, ERAP1 HTS inh inactive and Casp6 inh inactive.
Screening O=Cc1cn(CCC(=O)O)nc1-c1cccc(Br)c1 returned SIRT5 inh inactive, FGF22 binding inactive, ERAP1 HTS inh inactive and Casp6 inh inactive.
COc1ccc(S(=O)(=O)N(C)C[C@H]2OCCCC[C@H](C)Oc3ccc(NS(=O)(=O)c4ccc(F)cc4)cc3C(=O)N([C@@H](C)CO)C[C@H]2C)cc1 was read as SIRT5 inh 23.4, FGF22 binding inactive, ERAP1 HTS inh inactive and Casp6 inh inactive.
For COCCN(C(=O)c1c(C)noc1C)c1c(N)n(CC(C)C)c(=O)[nH]c1=O the results were SIRT5 inh inactive, FGF22 binding inactive, ERAP1 HTS inh 83 and Casp6 inh inactive.
CC(C)CNc1cccc2c1S(=O)(=O)N(Cc1ccc(F)cc1)[C@@H](C)[C@H](c1ccccc1)O2 was read as SIRT5 inh inactive, FGF22 binding inactive, ERAP1 HTS inh inactive and Casp6 inh inactive.
CC(NC(=O)c1ccccc1N)c1ccccc1 (stereo not given) was read as SIRT5 inh inactive, FGF22 binding 43.0, ERAP1 HTS inh inactive and Casp6 inh inactive.
CC1=Cc2ccccc2C(C#N)N1C(=O)c1ccccc1 (stereo not given) was read as SIRT5 inh inactive, FGF22 binding 44, ERAP1 HTS inh inactive and Casp6 inh inactive.
Screening O=C(C1CCCCC1)N1C[C@H]2[C@@H](c3ccccc31)[C@H](CO)N2C(=O)Cc1ccccn1 returned SIRT5 inh 16, FGF22 binding inactive, ERAP1 HTS inh inactive and Casp6 inh inactive.
Cc1ccccc1NC(=O)C(NC1CCCCC1)C(C)C (stereo not given) was read as SIRT5 inh 36, FGF22 binding inactive, ERAP1 HTS inh inactive and Casp6 inh inactive.
Cc1noc(C)c1S(=O)(=O)Nc1ccc2c(c1)C(=O)N([C@@H](C)CO)C[C@H](C)[C@@H](CN(C)S(C)(=O)=O)O2 was read as SIRT5 inh inactive, FGF22 binding inactive, ERAP1 HTS inh inactive and Casp6 inh inactive.
Screening CN1C(=O)c2cc(NC(=O)C3CCC3)ccc2OC[C@H]2O[C@@H](CC(=O)NCc3ccccc3F)CC[C@@H]21 returned SIRT5 inh inactive, FGF22 binding inactive, ERAP1 HTS inh inactive and Casp6 inh inactive.
CCOc1ccc(N(CC(=O)NCC2CCCO2)C(=O)CCC(=O)Nc2nccs2)cc1 (stereo not given) was read as SIRT5 inh 16.7, FGF22 binding inactive, ERAP1 HTS inh inactive and Casp6 inh inactive.
For Cc1ccc(S(=O)(=O)Oc2ccccc2[N+](=O)[O-])cc1 the results were FGF22 binding 43.3, ERAP1 HTS inh inactive and Casp6 inh inactive.
For O=C(CN1CCOCC1)Nc1ccc(OC(F)(F)F)cc1 the results were SIRT5 inh inactive, FGF22 binding inactive, ERAP1 HTS inh inactive and Casp6 inh inactive.
O=C(CCN1CCOCC1)NCc1ccccc1 was read as SIRT5 inh inactive, FGF22 binding inactive and Casp6 inh inactive.
Screening C[C@@H]1CN([C@H](C)CO)S(=O)(=O)c2ccc(/C=C/c3ccccc3)cc2O[C@@H]1CN(C)C(=O)Nc1cc(F)ccc1F returned SIRT5 inh 25.1, FGF22 binding inactive, ERAP1 HTS inh inactive and Casp6 inh inactive.
For C[C@@H](NC(=O)C[C@H]1C[C@H]2c3cc(NC(=O)C4CCC4)ccc3O[C@H]2[C@@H](CO)O1)c1ccccc1 the results were SIRT5 inh inactive, ERAP1 HTS inh inactive and Casp6 inh inactive.
COc1ccc(S(=O)(=O)Nc2ccc3c(c2)C(=O)N([C@H](C)CO)C[C@H](C)[C@H](CN(C)C(=O)Nc2ccc(F)cc2)O3)cc1 was read as SIRT5 inh inactive, FGF22 binding inactive, ERAP1 HTS inh inactive and Casp6 inh inactive.
For CC(OC(=O)c1oc2ccccc2c1COc1ccccc1)C(=O)NC(N)=O (stereo not given) the results were SIRT5 inh inactive, FGF22 binding 43 and ERAP1 HTS inh inactive.
`O=C(O)c1cc(-c2ccc3c(c2)OCCO3)n[nH]1` gave SIRT5 inh inactive, FGF22 binding 43, ERAP1 HTS inh inactive and Casp6 inh inactive.
For CNC(=O)C[C@H]1CC[C@@H]2[C@H](COc3ccc(NC(=O)C4CC4)cc3C(=O)N2C)O1 the results were FGF22 binding inactive.
`COc1ccc(S(=O)(=O)N2CCCCN3[C@@H](CO)[C@H](c4ccc(C5=CCCC5)cc4)[C@@H]3C2)cc1` gave SIRT5 inh inactive, FGF22 binding inactive, ERAP1 HTS inh inactive and Casp6 inh inactive.
For O=C1CSCN1c1cc(Cl)ccc1Cl the results were SIRT5 inh inactive, FGF22 binding inactive, ERAP1 HTS inh inactive and Casp6 inh inactive.
`COc1cccc(S(=O)(=O)N(C)C[C@@H]2Oc3ncccc3C(=O)N([C@H](C)CO)C[C@@H]2C)c1` gave SIRT5 inh inactive, FGF22 binding inactive, ERAP1 HTS inh 46.3 and Casp6 inh inactive.
`C[C@@H]1CN([C@@H](C)CO)C(=O)c2cc(NC(=O)CCCN(C)C)ccc2O[C@@H]1CN(C)Cc1ccc2c(c1)OCO2` gave SIRT5 inh inactive, FGF22 binding inactive, ERAP1 HTS inh inactive and Casp6 inh inactive.
For COc1ccc(CC(=O)Nc2cc(S(=O)(=O)N3CCOCC3)ccc2N2CCCC2)cc1 the results were FGF22 binding 43.2, ERAP1 HTS inh inactive and Casp6 inh inactive.

Screening results: PubChem, Broad Institute
